According to the supplement of paper PMC8975748:
Structures can show the parent of a compound that is named as a salt.

Test system: Saccharomyces cerevisiae BY4741 SeMeCo community
Experiment: z-score of subpopulation abundance vs DMSO median, subpopulation auxotrophic for HL; higher = larger share of this subpopulation than in DMSO controls
Settings: 10 µM; 24 h; SM minimal medium; subpopulation (auxotrophy): HL
Experimental: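 Fluorescent four-plasmid SeMeCo (self-establishing metabolically cooperating S. cerevisiae BY4741 community; plasmids pH-mRuby2, pL-mWasabi, pU-eCFP, pM-TagRFP657) was grown 24 h in minimal SM medium with each Selleck FDA-approved drug at 10 µM in 384-well plates. Cells were fixed and imaged by high-content confocal microscopy. For each auxotrophic subpopulation (and the prototroph), a z-score gives the deviation from the DMSO vehicle-control population median.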

With `C1N2CN3CN1CN(C2)C3` [Methenamine] as the compound, how does the “z-score of subpopulation abundance” value read?
The value was -0.01.

For `O=C(NCCN1CCOCC1)c1ccc(Cl)cc1`, which “z-score of subpopulation abundance” value is on record?
The value was -0.31.

`CCCCCOc1ccc(-c2cc(-c3ccc(C(=O)N[C@H]4C[C@@H](O)[C@@H](O)NC(=O)[C@@H]5[C@@H](O)[C@@H](C)CN5C(=O)[C@H]([C@H](O)CC(N)=O)NC(=O)[C@H]([C@H](O)[C@@H](O)c5ccc(O)c(OS(=O)(=O)O)c5)NC(=O)[C@@H]5C[C@@H](O)CN5C(=O)[C@H]([C@@H](C)O)NC4=O)cc3)no2)cc1` [Micafungin Sodium] was tested. Which “z-score of subpopulation abundance” value did it give?
The value was 42.5.

For `C[C@@H](O)[C@H]1C(=O)N2C(C(=O)O)=C([C@H]3CCCO3)S[C@H]12` [Faropenem Sodium], which “z-score of subpopulation abundance” value is on record?
Its value is 0.

For `CC[C@H](Nc1ncnc2[nH]cnc12)c1nc2cccc(F)c2c(=O)n1-c1ccccc1` [Idelalisib (CAL-101, GS-1101)], which “z-score of subpopulation abundance” value is on record?
Its value is -1.05.

`CN(C)CCc1c[nH]c2ccc(Cn3cncn3)cc12` [Rizatriptan Benzoate] was tested. Which “z-score of subpopulation abundance” value did it give?
Its value is 0.75.

`COc1cc(O)c(C(=O)Nc2nc(C(=O)NCCN(C(C)C)C(C)C)cs2)cc1OC` [Acotiamide] was tested. Which “z-score of subpopulation abundance” value did it give?
Its value is 1.99.

How did the “z-score of subpopulation abundance” value turn out when `Clc1ccc(COC(Cn2ccnc2)c2ccc(Cl)cc2Cl)c(Cl)c1` (stereo not given) [Miconazole] was run?
The value was 7.22.

Which “z-score of subpopulation abundance” value does the source give for `CCN(CC)CCNC(=O)c1cc(Cl)c(N)cc1OC` [Metoclopramide HCl] here?
The value was 0.1.

For `CCOC(=O)C1=C[C@@H](OC(CC)CC)[C@H](NC(C)=O)[C@@H](N)C1` [Oseltamivir Phosphate], which “z-score of subpopulation abundance” value is on record?
Its value is 0.28.

`Cn1c(=O)c2c(ncn2CC2OCCO2)n(C)c1=O` [Doxofylline] was tested. Which “z-score of subpopulation abundance” value did it give?
Its value is 0.28.

`CCN(CC)CCOc1ccc(C(=C(Cl)c2ccccc2)c2ccccc2)cc1` [Clomifene citrate] was tested. Which “z-score of subpopulation abundance” value did it give?
Its value is 1.64.

For `CN(C)c1cc(NC(=O)CNC(C)(C)C)c(O)c2c1CC1CC3C(N(C)C)C(=O)C(C(N)=O)=C(O)C3(O)C(=O)C1=C2O` (stereo not given) [Tigecycline], which “z-score of subpopulation abundance” value is on record?
Its value is -0.79.

Which “z-score of subpopulation abundance” value does the source give for `CC(C(=O)O)c1ccc2c(c1)[nH]c1ccc(Cl)cc12` (stereo not given) [Carprofen] here?
Its value is 1.64.

How did the “z-score of subpopulation abundance” value turn out when `CC(=O)OC1CC2(C)C(CC(O)C3C4(C)CCC(O)C(C)C4CCC32C)C1=C(CCC=C(C)C)C(=O)O` (stereo not given) [Fusidine] was run?
The value was 2.33.

How did the “z-score of subpopulation abundance” value turn out when `CN(C)CCCN1c2ccccc2Sc2ccccc21` [Promazine hydrochloride] was run?
The value was -0.82.

How did the “z-score of subpopulation abundance” value turn out when `CN1CCCN=C1/C=C/c1cccc(O)c1` [Oxantel Pamoate] was run?
The value was -0.28.

For `COc1cc2c(cc1OC)[C@@H]1Cc3ccc(OC)c(OC)c3CN1CC2` [Rotundine], which “z-score of subpopulation abundance” value is on record?
The value was 0.52.

For `Nc1nc(N)c2nc(-c3ccccc3)c(N)nc2n1` [Triamterene], which “z-score of subpopulation abundance” value is on record?
Its value is 3.45.

Which “z-score of subpopulation abundance” value does the source give for `Nc1c2c(nc3ccccc13)CCCC2` [Tacrine hydrochloride hydrate] here?
Its value is -0.15.

`C/C=C\c1ccc(O)c(OC)c1` [Isoeugenol] was tested. Which “z-score of subpopulation abundance” value did it give?
Its value is -0.5.

With `C[C@@H](O)[C@H]1C(=O)N2C(C(=O)OCOC(=O)C(C)(C)C)=C(SC3CN(C4=NCCS4)C3)[C@H](C)[C@H]12` [Tebipenem Pivoxil] as the compound, how does the “z-score of subpopulation abundance” value read?
The value was -0.41.

With `O=c1ccc2cc(O)c(O)cc2o1` [Esculetin] as the compound, how does the “z-score of subpopulation abundance” value read?
The value was 2.44.

`CN1C[C@@H]2C[C@H]1CN2c1cc2c(cc1F)c(=O)c(C(=O)O)cn2C1CC1` [Danofloxacin Mesylate] was tested. Which “z-score of subpopulation abundance” value did it give?
Its value is -0.06.

For `Cc1ccc(S(=O)(=O)NC(=O)NN2CC3CCCC3C2)cc1` (stereo not given) [Gliclazide], which “z-score of subpopulation abundance” value is on record?
Its value is 0.12.

With `CC(C)(C)C(=O)C(Oc1ccc(Cl)cc1)n1ccnc1` (stereo not given) [Climbazole] as the compound, how does the “z-score of subpopulation abundance” value read?
Its value is 2.46.

For `Cc1c(-c2ccc(O)cc2)n(Cc2ccc(OCCN3CCCCCC3)cc2)c2ccc(O)cc12` [Bazedoxifene HCl], which “z-score of subpopulation abundance” value is on record?
Its value is 1.1.

With `CC(C)[C@H](N)C(=O)OCC(CO)OCn1cnc2c(=O)[nH]c(N)nc21` (stereo not given in full) [Valganciclovir HCl] as the compound, how does the “z-score of subpopulation abundance” value read?
The value was -0.43.

`O=C(O)Cc1ccccc1Nc1c(Cl)cccc1Cl` [Diclofenac Diethylamine] was tested. Which “z-score of subpopulation abundance” value did it give?
The value was -1.1.

`C[N+]1(C)CCC(=C(c2ccccc2)c2ccccc2)CC1` [Diphemanil Methylsulfate] was tested. Which “z-score of subpopulation abundance” value did it give?
Its value is -0.17.

With `CC/C(=C(\c1ccccc1)c1ccc(OCCN(C)C)cc1)c1ccccc1` [Tamoxifen] as the compound, how does the “z-score of subpopulation abundance” value read?
The value was 0.95.

How did the “z-score of subpopulation abundance” value turn out when `Cc1nc2n(c(=O)c1CCN1CCC(c3noc4cc(F)ccc34)CC1)CCCC2` [Risperidone] was run?
Its value is 0.49.

Which “z-score of subpopulation abundance” value does the source give for `O=c1[nH]cc(F)c(=O)[nH]1` [Fluorouracil (5-Fluoracil, 5-FU)] here?
The value was 6.71.

Which “z-score of subpopulation abundance” value does the source give for `Clc1ccc(CCC(Cn2ccnc2)Sc2c(Cl)cccc2Cl)cc1` (stereo not given) [Butoconazole nitrate] here?
The value was 14.5.

For `CCCCCOc1ccccc1/C(=C\SC)n1ccnc1` [Neticonazole Hydrochloride], which “z-score of subpopulation abundance” value is on record?
The value was 4.4.

How did the “z-score of subpopulation abundance” value turn out when `CN(C)C(=O)COC(=O)Cc1ccc(OC(=O)c2ccc(NC(=N)N)cc2)cc1` [Camostat Mesilate] was run?
The value was -0.35.

How did the “z-score of subpopulation abundance” value turn out when `CC1(C)S[C@@H]2[C@H](NC(=O)[C@H](N)c3ccccc3)C(=O)N2[C@H]1C(=O)OCOC(=O)[C@@H]1N2C(=O)C[C@H]2S(=O)(=O)C1(C)C` [Sultamicillin Tosylate] was run?
Its value is 0.21.

Which “z-score of subpopulation abundance” value does the source give for `CO[C@H]1C[C@@H]2CC[C@@H](C)[C@@](O)(O2)C(=O)C(=O)N2CCCC[C@H]2C(=O)O[C@H]([C@H](C)C[C@@H]2CC[C@@H](OCCO)[C@H](OC)C2)CC(=O)[C@H](C)/C=C(\C)[C@@H](O)[C@@H](OC)C(=O)[C@H](C)C[C@H](C)/C=C/C=C/C=C/1C` [Everolimus (RAD001)] here?
The value was 12.2.

With `CO/N=C(\C(=O)N[C@@H]1C(=O)N2C(C(=O)[O-])=C(C[n+]3cccc4c3CCC4)CS[C@H]12)c1csc(N)n1` [Cefpirome sulfate] as the compound, how does the “z-score of subpopulation abundance” value read?
The value was -0.18.

How did the “z-score of subpopulation abundance” value turn out when `CCC[C@@H]1C[C@@H](C(=O)N[C@@H]([C@H]2O[C@H](SC)[C@H](O)[C@@H](O)[C@H]2O)[C@@H](C)O)N(C)C1` [Lincomycin Hydrochloride Monohydrate] was run?
The value was -0.46.
